# Screening data (PubChem)
# HCMV antiviral: human cytomegalovirus inhibition; HFF cells, HCMV-luciferase reporter, 72 h; hits give low values; activity change, negative = inhibition, % at 57.5 µM; hit rate 4.5% among 410,000; AID 1259415; in the data active means activity change below about -60%; inconclusive means no clear call, values can overlap the other calls; inactive means above about -39%
#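 Two compound doses tested in HFFs infected with HCMV-luciferase, MOI 1 PFU/cell, 72 h at 37C. Lysate luminescence read with OneGlo; data normalized against buffer-only and 10uM Salinomycin inhibitor controls.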
# LmPK inh: blocks Leishmania mexicana pyruvate kinase activity; Potency, µM (highest dose often 57.5 µM), hits mostly inhibitors; Q27686; purified LmPK, Kinase-Glo ATP luminescence, 1 h; AID 1721; hit rate 0.37% among 290,000
# Target sequence (Q27686 whole entry, looked up): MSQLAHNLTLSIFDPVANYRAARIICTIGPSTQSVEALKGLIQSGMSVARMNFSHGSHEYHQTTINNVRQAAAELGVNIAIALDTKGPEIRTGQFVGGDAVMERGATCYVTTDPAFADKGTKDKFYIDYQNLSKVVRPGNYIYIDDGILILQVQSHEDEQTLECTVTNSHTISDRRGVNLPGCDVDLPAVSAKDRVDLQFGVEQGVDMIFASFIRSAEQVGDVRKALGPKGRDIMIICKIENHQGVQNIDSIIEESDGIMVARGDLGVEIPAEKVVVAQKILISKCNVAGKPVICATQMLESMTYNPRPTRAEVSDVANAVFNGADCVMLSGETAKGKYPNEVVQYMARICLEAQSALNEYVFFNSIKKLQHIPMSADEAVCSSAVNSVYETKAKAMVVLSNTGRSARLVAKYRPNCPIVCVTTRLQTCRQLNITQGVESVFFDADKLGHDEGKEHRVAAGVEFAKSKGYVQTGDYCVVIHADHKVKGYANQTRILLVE
#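 Kinase-Glo luminescence read after 1 h RT reaction of 0.1 nM LmPK with 0.5 mM PEP and 0.1 mM ADP. Activity scaled between uninhibited and enzyme-free controls.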
# VACV mCherry inh: inhibitors of vaccinia virus infection (mCherry reporter signal); Vaccinia virus mCherry reporter infection, fluorescence; Potency, µM (doses to about 36.5 µM), hits mostly inhibitors; hit rate 0.63% among 310,000; AID 720579; calls by dose curve; tested in A549 cells; further: nearly all actives have a fitted effect of over 35% in size
# VACV Venus inh: inhibitors of vaccinia virus (Venus reporter); Vaccinia virus Venus reporter expression, fluorescence; Potency, µM (highest dose often 36.5 µM), most hits filed as inhibitors; hit rate 0.46% among 330,000; calls by dose curve; tested in A549 cells; further: nearly all actives have a fitted effect of over 30% in size
# TbPYK inhibitor: blocks Trypanosoma brucei pyruvate kinase. Q57TT1. TbPYK enzyme, Kinase-Glo Plus ATP luminescence, 45 min. AID 624173. hit rate 0.12% among 410,000. Potency, µM (series often up to 76.8 µM), usual class: inhibitors; further: nearly all actives have a fitted effect of over 50% in size
#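 Luminescent Kinase-Glo Plus end-point after 45 min room-temperature reaction of T. brucei pyruvate kinase started with 130 uM ADP (final). Buffer TEA 50 mM pH 7.2 with KCl, MgCl2, BSA, Tween-20; titration-based qHTS with fitted concentration-effect curves.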
# Hits are given with their value; n = inactive; u = inconclusive; x = no result shown; [ ] = dose if it differs, or a comment. In the library only some 5% were active in any assay of this set; here they are far more common. Unless noted, the call rests on the fitted dose curve; in most records, active means well fitted curve in the direction sought with a large enough effect; inconclusive means small, poorly fitted or top-dose-only effect, or another doubt; inactive means no such curve, though single readings can be large; an effect the other way counts as inactive or inconclusive.
SMILES,HCMV antiviral,LmPK inh,VACV mCherry inh,VACV Venus inh,TbPYK inhibitor
COc1ccc(C(C)=O)c(Oc2cc(NN3CCCCC3)c([N+](=O)[O-])cc2[N+](=O)[O-])c1,n,n,u,3.16µM,n
O=C(Cn1ncc2c([nH]c3ccccc32)c1=O)Nc1ccc(F)cc1F,n,n,n,n,n
COc1ccc(-c2cn(CCc3c[nH]c4ccccc34)nn2)cc1,u,n,u,u,n
O=C(O)c1ccc2c3n(nc2c1)-c1ccc(Cl)cc1CO3,n,u,n,n,n
Cc1ccc(S(=O)(=O)NCCc2ccncc2)cc1,n,n,x,x,n
COc1ccc(C(=O)NCC(C)(C)N2CCOCC2)cc1S(=O)(=O)NCc1ccc(Cl)cc1,-67,x,x,x,n
Cc1nc2sc(C(c3cccs3)N3CCN(c4cccc(Cl)c4)CC3)c(O)n2n1 (stereo not given),-62,n,u,u,n
Cc1ccc(Cl)c(OCC(=O)NCC(c2cccs2)N2CCOCC2)c1 (stereo not given),-67.7,x,n,n,n
N#C/C(=C\c1cccc2ccccc12)c1nn(-c2ccccc2)c(N)c1C#N,x,x,n,n,n
O=C1C=CC(=O)N1c1ccc(-c2nc3ccccc3o2)cc1,x,x,n,n,11.2µM
O=C(CSc1n[nH]c(-c2ccncc2)n1)c1cccc([N+](=O)[O-])c1,n,n,n,n,n
COc1cc2c(c(OC)c1OC)-c1ccc(NCc3ccccc3)c(=O)cc1C(NC(C)=O)CC2 (stereo not given),-80.4,x,n,u,n
CCOP(=O)(OCC)OCC,n,x,n,n,n
Cc1cc(C)n(CCC(=O)N/N=C/c2ccc(O)cc2O)n1,n,n,20µM,u,n
CCN(c1ccccc1)S(=O)(=O)c1ccc(Cl)c(C(=O)N(CC2CCCO2)C2CCS(=O)(=O)C2)c1 (stereo not given),u,n,n,n,n
COc1cc(/C=C/C(C)=NNc2ccccc2)ccc1O,-61,x,3.5µM,n,n
COc1ccc(N=C(NN)c2ccc3ccccc3n2)cc1,-89,n,n,n,u
O=C(COc1ccccc1)Nc1ccc2c(c1)Cc1cc(NC(=O)COc3ccccc3)ccc1-2,-80.1,n,n,n,n
O=C(N/N=C\c1ccc([N+](=O)[O-])o1)c1cncc(Br)c1,-83,n,u,u,n
CCc1c(C)nc2ncnn2c1N1CCCC(C(=O)Nc2cc(F)ccc2C)C1 (stereo not given),n,n,x,u,n
CC(=O)Nc1c(Cl)cc2c(c1Cl)C(=O)c1ccccc1-2,n,x,n,n,n
COc1ccc(-c2nn3c(-c4ccco4)nnc3s2)cc1OC,n,n,u,u,n
O=C(c1ccc(Cl)c(Cl)c1)c1cc(-c2ccccn2)c(N2CCOCC2)s1,-75,n,n,n,n
CCOC(=O)c1sc2nc(C)nc(SC(C)C(=O)N(C)c3ccccc3)c2c1C (stereo not given),-64,x,n,n,n
Cc1cc(C)cc(NC(=O)CCN2C(=O)c3ccccc3Sc3ncccc32)c1,-61,x,n,n,n
SMILES,HCMV antiviral,LmPK inh,VACV mCherry inh,VACV Venus inh,TbPYK inhibitor
c1ccc2c(c1)[nH]c1c(C3=NCCC3)nccc12,n,x,x,x,x
Clc1ccc(C2[C@H]3CN(Cc4ccc(-c5ccccc5)cc4)[C@H](c4ccccc4)C34CC2(c2cccnc2)C4)cn1 (stereo not given in full),x,n,x,x,x
COc1cc(NC(=O)CCC2CCCC2)cc(-n2cnnn2)c1,u,n,n,n,n
CCOC(=O)[C@]12Cc3c(cc(OC)c(OC)c3OC)[C@H]1N(Cc1ccccc1)C(=O)c1cc(F)c(F)cc12,-61,x,n,n,n
CCOCC(=O)NC1CCc2cc(OC(=O)COCC)c(OC)c(OC)c2-c2ccc(SC)c(=O)cc21 (stereo not given),u,x,u,u,n
CCCC(=O)NC(c1ccco1)c1cc([N+](=O)[O-])c2cccnc2c1O (stereo not given),-64,n,n,n,n
Cc1ccc(CNC(=O)C(CC(C)C)N2Cc3ccccc3C2=O)cc1 (stereo not given),n,x,n,n,n
CC(=O)Nc1ccccc1NC(=O)C/C(C)=N/NC(=O)c1ccncc1,-89,n,x,x,n
CCOc1ccccc1N1CCN(C(=S)NCc2ccccc2)CC1,-88,n,n,n,n
CCOC(=O)c1c(-c2ccccc2)oc2ccc(NS(=O)(=O)c3ccc(OC)cc3)cc12,n,x,u,n,n
COc1ccc(C2=NN(C(=O)c3cccs3)C(c3ccccc3OC)C2)cc1OC (stereo not given),n,n,u,n,n
Cc1cc(-n2c(C)cc(C(=O)CSc3nncn3C)c2C)no1,n,x,n,n,n
Cc1c(OCC(F)(F)F)ccnc1CSc1nc2ccccc2[nH]1,n,n,x,x,n
COC(=O)c1ccccc1N/C=C/C(=O)c1ccc(Br)cc1,n,n,n,n,n
Cc1ccc2nc(Nc3nc(CSc4nnnn4-c4ccccc4)cc(=O)[nH]3)nc(C)c2c1,n,n,x,x,x
CN1CCN(C(=O)c2cc3c(c(-c4cccc(C#CC(C)(C)O)c4)n2)[C@@H](CCO)N(S(=O)C(C)(C)C)C3)CC1 (stereo not given in full),n,x,n,n,n
CCN(CC)Cc1c(O)ccc2c(=O)c(Oc3ccccc3OC)coc12,-61.5,n,n,n,n
Cc1ccc(CNC(=O)c2ccc(Cn3c(SCc4ccc(F)cc4)nc4cccnc43)cc2)o1,n,x,n,n,n
CCOC(=O)CNC(=O)C1c2cc(OC)c(OC)cc2C(=O)N(C)C1c1ccccc1F (stereo not given),n,n,x,x,n
COc1ccc(Cl)cc1N1CC(C(=O)Nc2nccs2)CC1=O (stereo not given),-67,n,x,u,n
COc1cccc2cc(C(=O)Nc3ccc(CC(=O)O)cc3)c(=O)oc12,-72,x,n,n,n
N#C/C(C(N)=O)=c1/ccc2c(c1)N1C3=C(CCCC3)CC3CCCCC31N=2 (stereo not given),-68,7.9µM,n,n,u
COC(=O)c1ccccc1NC(=O)Nc1cccc(OCc2cc(=O)n3cccc(C)c3n2)c1,n,x,n,n,n
Nc1nc(-c2ccccc2)c(C(=O)Nc2ccccc2)s1,-61,n,n,n,n
O=C1C=CC(=O)N1c1ccc(OC(F)F)cc1,n,n,n,n,11.2µM
SMILES,HCMV antiviral,LmPK inh,VACV mCherry inh,VACV Venus inh,TbPYK inhibitor
CCCCNc1ccc(C(=O)OCCN(CC)CC)cc1,x,x,x,x,n
O=C1C=C(N2CCCCC2)c2ccccc2C1=O,-97.1,x,u,u,n
CN(C(=O)Cn1nc(C(=O)O)c2ccccc2c1=O)C1(C#N)CCCCC1,n,x,x,x,n
Cc1ccc(Cl)cc1N(C)C(=O)c1noc2c1CCCCC2,-64,x,n,n,n
Nc1ccc(C(=O)Nc2ccc3cc(S(=O)(=O)O)ccc3c2)cc1,n,x,n,n,n
COc1cccc(OC)c1C(=O)NC(C)C12CC3CC(CC(C3)C1)C2 (stereo not given),n,n,n,n,n
CCCc1sc(N/N=C/c2ccccn2)nc1-c1ccc(Br)cc1,-98.5,n,u,n,n
CC(=O)Nc1ccc(S(=O)(=O)NCCOc2ccc(Cl)cc2C)cc1,-73.5,n,n,n,n
